One assay relates to CRL-7250. The assay can be described thus: Cytotoxic Profiling of Annotated Libraries Using Quantitative High-Throughput Screening (AID 1296008). Further: nearly all actives have a fitted effect of over 60% in size. Conditions: Five cell lines viability, CellTiter-Glo ATP luminescence, 48-72 h; max response: hits give low values. The gist of the method: (§1)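 Cells exposed to compounds for 48 or 72 hr at 37 degrees Celsius. Viability read as ATP-coupled luminescence with CellTiter-Glo after 10 min at room temperature.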
(ATP-based viability assays read luminescence as a measure of living cells.)

A further assay relates to HEK293. The description is as above. Conditions: Five cell lines viability, CellTiter-Glo ATP luminescence, 48-72 h; max response: hits give low values. A digest of the protocol: as §1

SMILES strings stand for the structures. Results filed as inconclusive are left out. Activity calls are given as the source filed them. The call rests on the fitted dose curve; in most records, active means well fitted inhibition curve with a large enough effect; inconclusive means small, poorly fitted or top-dose-only effect; inactive means flat fitted curve, though single readings scatter. Where a SMILES comes first, the peptide text is derived from it.
On the % scale 0 is the no-effect control and ±100 the full control effect.

For the compound `Cc1oc(=O)oc1COC(=O)[C@@H]1N2C(=O)[C@@H](NC(=O)[C@H](N)c3ccccc3)[C@H]2SC1(C)C`, the values for the max response in the assay on CRL-7250 and in the assay with HEK293 were -5.05% (inactive) and -0.753% (inactive), respectively.

On to `CCOC(=O)OCC/C(SC(=O)OCC)=C(\C)N(C=O)Cc1cnc(C)nc1N`, for which the max response in the assay on CRL-7250 was -3.12% (inactive); in the assay with HEK293 it was -0.945% (inactive).

Regarding `CCOc1ccc(NS(=O)(=O)c2ccc(N)cc2)nn1`, in the assay on CRL-7250, the max response was 2.59% (inactive). Further, the call in the assay on HEK293 was inactive.

Take `NCC[C@H](O)C(=O)N[C@@H]1C[C@H](N)[C@@H](O[C@H]2O[C@H](CN)[C@@H](O)[C@H](O)[C@@H]2O)[C@H](O)[C@@H]1O[C@H]1O[C@H](CO)[C@@H](O)[C@H](N)[C@@H]1O`: the max response in the assay with CRL-7250 is -2.25% (inactive); in the assay on HEK293, -4.69% (inactive).

As to `CC(=O)CC/C=C(\C)CC/C=C(\C)CC/C=C(\C)CCC=C(C)C`, the compound was classed as inactive with CRL-7250 and in the assay on HEK293.

Take `CCC(=O)O[C@H]1[C@H](O[C@@H]2[C@@H](C)[C@H](O[C@H]3C[C@@](C)(OC)[C@@H](O)[C@H](C)O3)[C@@H](C)C(=O)O[C@H](CC)[C@@](C)(O)[C@H](O)[C@@H](C)C(=O)[C@H](C)C[C@@]2(C)O)O[C@H](C)C[C@@H]1N(C)C`: in the assay with CRL-7250, the max response was 0.377% (inactive). Further, the compound was classed as inactive in the assay on HEK293.

As for `CC(C)CCCC(C)NCCC(C)C` (centres undefined), the figures for the max response in the assay with CRL-7250 and in the assay on HEK293 were -5.37% (inactive) and -7.84% (inactive), respectively.

For `O=C(O)c1[nH]n(-c2ccc(S(=O)(=O)O)cc2)c(=O)c1N=Nc1ccc(S(=O)(=O)O)cc1`, the results for the max response with CRL-7250 and with HEK293 were 0.833% (inactive) and 1.51% (inactive), respectively.

As for `CN(C)C(=O)CNC(=O)Cc1ccccc1`, the results for the max response with CRL-7250 and in the assay on HEK293 were -7.63% (inactive) and -9.26% (inactive), respectively.

As to `NS(=O)(=O)c1ccc(N2CCCCS2(=O)=O)cc1`, the max response with CRL-7250 was -11.1% (inactive). In addition, the call in the assay with HEK293 was inactive.

Consider `Nc1nnnn1-c1ccccc1`, for which the max response is -0.0528% (inactive) in the assay with CRL-7250 and -1.05% (inactive) in the assay with HEK293.

In the case of `CCCC(=O)Nc1ccc(O)c(C(C)=O)c1`, the max response with CRL-7250 was -0.565% (inactive). Further, the outcome in the assay with HEK293 was inactive.

As to `O=C(COCCOCCOCC(=O)Nc1c(I)cc(I)c(C(=O)O)c1I)Nc1c(I)cc(I)c(C(=O)O)c1I`, in the assay with CRL-7250, the compound was called inactive. Also, the max response in the assay on HEK293 is 0.699% (inactive).

Take `CC(=O)N[C@@H](CO)C(=O)N[C@@H](CC(=O)O)C(=O)N[C@@H](CCCCN)C(=O)N1CCC[C@H]1C(=O)O` (Ac-SDKP-OH): the figures for the max response in the assay on CRL-7250 and with HEK293 were 3.47% (inactive) and 0.0413% (inactive), respectively.

Turning to `C1=CC2C3C=CC(C3)C2C1` (centres undefined), the compound was called inactive in the assay with CRL-7250 and in the assay on HEK293.

For the compound `CCCCN(CCN(CCCC)C(=O)N1CCOCC1)C(=O)N1CCOCC1`, the max response in the assay on CRL-7250 is -1.09% (inactive); in the assay with HEK293, -9.35% (inactive).

Turning to `N#Cc1cc(NC(=O)C(=O)O)c(Cl)c(NC(=O)C(=O)O)c1`, the result in the assay on CRL-7250 was inactive. Also, the max response with HEK293 was -3.47% (inactive).

Regarding `CCCC(=O)O[C@]1(C(=O)COC(=O)CC)CC[C@H]2[C@@H]3CCC4=CC(=O)CC[C@]4(C)[C@H]3[C@@H](O)C[C@@]21C`, the max response is 1.61% (inactive) with CRL-7250 and 3.26% (inactive) in the assay on HEK293.

Take `Cc1onc(-c2c(Cl)cccc2Cl)c1C(=O)Cl`: the result in the assay with CRL-7250 was inactive. In addition, the max response in the assay with HEK293 was -4.58% (inactive).

As to `Oc1ccccc1`, the max response is -1.94% (inactive) with CRL-7250 and -1.05% (inactive) in the assay with HEK293.

For `O=C(O)Cc1ccc(OCCNC[C@H](O)c2ccccc2)cc1`, the compound was called inactive in the assay on CRL-7250. In the assay on HEK293, the max response was -3.07% (inactive).

As to `O=C(O)Cc1ccccc1Oc1ccc(Cl)cc1Cl`, the results for the max response in the assay on CRL-7250 and in the assay with HEK293 were 1.12% (inactive) and 3.66% (inactive), respectively.

`CN(CC1(C)CCCO1)S(=O)(=O)c1ccc(Cl)c(S(N)(=O)=O)c1` (centres undefined): the max response in the assay on CRL-7250 was 1.85% (inactive); with HEK293, -6.48% (inactive).

Turning to `CCCCCN(CCCOC)C(=O)C(CCC(=O)O)NC(=O)c1ccc(Cl)c(Cl)c1` (centres undefined), the figures for the max response in the assay on CRL-7250 and in the assay on HEK293 were -0.363% (inactive) and -5.64% (inactive), respectively.

Take `COc1ccc2c(c1)c(CC(=O)OC/C=C(\C)CC/C=C(\C)CCC=C(C)C)c(C)n2C(=O)c1ccc(Cl)cc1`: the compound was classed as inactive in the assay with CRL-7250. Moreover, the max response in the assay on HEK293 is -3.27% (inactive).

On to `Cc1cccc(OCC(O)CNC(C)(C)C)c1C` (centres undefined), for which the max response in the assay with CRL-7250 was -7.39% (inactive); in the assay with HEK293, -11.8% (inactive).

Consider `CC(C)(Oc1ccc(Cl)cc1)C(=O)OCCCOC(=O)C(C)(C)Oc1ccc(Cl)cc1`, for which the max response in the assay with CRL-7250 is -5.16% (inactive); in the assay with HEK293, -15.3% (inactive).

`CCCCN(CCCC)C(C(N)=O)c1ccc(OC)cc1` (centres undefined): in the assay on CRL-7250, the compound was called inactive. Further, the max response in the assay on HEK293 was -5.09% (inactive).

Consider `COC(=O)c1c(Cl)c(Cl)c(C(=O)OC)c(Cl)c1Cl`, for which the max response with CRL-7250 was -7.84% (inactive); with HEK293, -21.7% (inactive).

In the case of `CC(C)C(=O)Nc1cccc(C2CN3CCSC3=N2)c1` (centres undefined), the max response with CRL-7250 is -9.12% (inactive); with HEK293, -1.66% (inactive).

On to `CN(C)CCCOC1(Cc2ccccc2)CCCCCC1`, for which the result in the assay with CRL-7250 and with HEK293 was inactive.

For the compound `C/C(=C1\CCOC(=O)S1)N(C=O)Cc1cnc(C)nc1N`, the max response in the assay on CRL-7250 is -21.8% (inactive); in the assay with HEK293, -12.5% (inactive).

These data come from PubChem BioAssay (NCATS).
